Screening results: PubChem, several laboratories
Only some compounds are listed: those with a hit (about 2.9% of all), similar ones and a draw of the others.
dFosB act: mouse delta FosB homodimer activation; P13346; purified delta FosB, TAMRA-CDK5 oligo fluorescence polarization; percent of positive-control signal above neutral wells; activation, % at 25 µM; 0.99% of 340,000 active;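 active = mean activation above about 17%, with every replicate also reaching it, limit read from the data, passing the limit was not always enough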
MEKK2wt PB1 HTS: raises or lowers MEK5 binding to wildtype human MEKK2 PB1 domain | Q9Y2U5 | bead flow cytometry, Alexa488-MEK5 binding to MEKK2 WT; actives lie on both sides | binding response (% of control), % at 10 µM | 1.1% of 290,000 active | AID 1531; in the data active = binding response below about 67% or above about 130%
MEKK3 PB1 HTS: MEKK3-MEK5 PB1 interaction, increase or decrease; Q99759; bead-based flow cytometry, Alexa488-MEK5 binding to MEKK3; actives lie on both sides; 0 = blocked by unlabeled MEK5, 100 = vehicle; binding response (% of control), % at 10 µM; 1.4% of 290,000 active; AID 1529;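 active = binding response more than 3 SD above or below the average of its plate-row segment, actives on both sides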;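 note: Alexa488 bead fluorescence after subtracting the streptavidin-only scavenger bead signal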
Target sequence (Q99759 whole entry, looked up): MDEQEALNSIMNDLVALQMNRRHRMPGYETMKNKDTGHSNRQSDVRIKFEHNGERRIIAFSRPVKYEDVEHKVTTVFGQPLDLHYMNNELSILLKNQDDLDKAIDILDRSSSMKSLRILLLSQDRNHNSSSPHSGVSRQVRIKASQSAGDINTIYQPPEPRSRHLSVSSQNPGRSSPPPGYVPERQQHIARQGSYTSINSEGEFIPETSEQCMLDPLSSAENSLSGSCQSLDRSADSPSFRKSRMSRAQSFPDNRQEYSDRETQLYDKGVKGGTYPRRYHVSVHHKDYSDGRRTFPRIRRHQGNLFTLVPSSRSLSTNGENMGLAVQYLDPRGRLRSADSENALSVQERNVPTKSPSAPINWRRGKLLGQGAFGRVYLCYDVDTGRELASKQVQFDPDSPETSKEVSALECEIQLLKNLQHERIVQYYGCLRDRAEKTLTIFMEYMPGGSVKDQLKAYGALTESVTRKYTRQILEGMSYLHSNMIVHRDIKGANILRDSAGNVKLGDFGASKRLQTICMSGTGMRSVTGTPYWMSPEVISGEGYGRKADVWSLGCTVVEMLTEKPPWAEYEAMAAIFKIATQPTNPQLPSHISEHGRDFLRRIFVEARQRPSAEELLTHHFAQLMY
MEKK2 mut-MEK5: signal of MEK5 binding to mutant human MEKK2 PB1 domain; bead flow cytometry, Alexa488-MEK5 binding to MEKK2 mutant; percent response, % at 10 µM; 0.35% of 290,000 active; in the data active = percent response above about 24%, passing the limit was not always enough
FID counter: displaces DNA intercalator in HCV helicase counter-screen; AID 1845; inhibition, % at 7.9 µM; 0.17% of 290,000 active; DNA fluorescent intercalator displacement, fluorescence; in the data active = inhibition above about 37%;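 note: 0% = vehicle and 100% = reference compound; higher means more ethidium bromide displaced from hairpin DNA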
MEKK2wt confirm: raises or lowers MEK5 binding to wildtype human MEKK2, retest; shares compounds with MEKK3 PB1 HTS; bead flow cytometry, Alexa488-MEK5 binding to MEKK2 WT; actives lie on both sides; binding response (% of control), % at 10 µM; 2.4% of 5,900 active; in the data active = binding response below about 16% or above about 210%; inactive = in between
MEKK2mut confirm: signal of MEK5 binding to mutant human MEKK2, retest; shares compounds with MEKK3 PB1 HTS; bead flow cytometry, Alexa488-MEK5 binding to MEKK2 mutant; percent response, % at 10 µM; 2% of 5,900 active; in the data active = percent response mostly above about 71%, no sharp cut-off; inactive = mostly below about 38%;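 note: higher means compound restores mutant binding toward wildtype level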
MEKK3-MEK5 inh: MEKK3-MEK5 PB1 inhibition, single concentration confirmation; binding response (% of control), % at 10 µM; shares compounds with MEKK3 PB1 HTS; 1.8% of 5,900 active; bead flow cytometry, Alexa488-MEK5 binding to MEKK3; stronger effect = lower value;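 active = binding response below 72% of control, or above a set upper limit, though filed actives all read lower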;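 note: 100% = DMSO only wells and 0% = binding blocked by excess unlabeled MEK5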
Numbers without * were called inactive; x = not tested or not shown; [ ] = dose if it differs, or a comment.

SMILES	dFosB act	MEKK2wt PB1 HTS	MEKK3 PB1 HTS	MEKK2 mut-MEK5	FID counter	MEKK2wt confirm	MEKK2mut confirm	MEKK3-MEK5 inh
CCOc1cc(C2NC(=O)CCC2[N+](=O)[O-])cc(Br)c1OC (stereo unspecified)	-2	108	110	12	-3	x	x	x
Cc1ccc(S(=O)(=O)N2CC=C(c3c(C)n(C)c4ccccc34)CC2)cc1	11	101	98	-3	-12	x	x	x
O=C(NNC(=O)c1ccc(F)cc1)C(=O)N1CCCCC1	-5	105	104	0	-4	x	x	x
Cc1nn(C)c(C(=O)N2CCN(C(=O)c3ccco3)CC2)c1Br	6	34*[inhibitor]	82	-17	-13	101	6	103
CCN(CC)c1ccc(/C=N/NC(=O)c2nnn(-c3nonc3N)c2C(C)C)c(O)c1	-8	1.0*[inhibitor]	2.0*[inhibitor]	-20	-2	105	-2	102
Cc1cc(NS(=O)(=O)c2ccc(NC(=O)c3ccccc3F)cc2)no1	4	x	x	x	x	x	x	x
CCN1CCN(Cc2ccc(NC(=O)c3cc(NC(=O)c4ccno4)cc(OC)c3)cc2C(F)(F)F)CC1	-41	111	76	6	x	x	x	x
CCCn1nc2cc(C(=O)NCCc3ccc(C)cc3)ccc2c1OCC	-6	96	97	-4	-30	x	x	x
N#Cc1c(-c2ccc(Cl)cc2Cl)nc2n(c1=O)CCS2	-4	97	99	-9	-13	x	x	x
COC(=O)c1cn(NC(=O)Cc2c(F)cccc2Cl)c(=O)c2ccccc12	-8	81	91	-14	-8	x	x	x
N#C/C(=C/c1ccc(N2CCCCCC2)o1)c1ccc(Cl)cc1	-15	65	82	98*	-20	82	-2	86
CCN1CCCC1CNC(=O)c1cc2c(-c3ccc(Cl)cc3)nn(C)c2s1 (stereo unspecified)	-37	210*	112	29*	35	167	31	101
CCOc1ccc(N=C(/C(C(=O)C(=O)N2CCOCC2)=C(/O)c2ccccc2)c2ccccc2)cc1	-7	78	49*[inhibitor]	-37	0	91	-9	98
CCOC(=O)N1CCN(CCC(=O)Nc2cc(C)ccc2C)CC1	5	101	99	-4	-9	x	x	x
COc1ccc(C)cc1NS(=O)(=O)c1cccc2nonc12	-3	x	x	x	3	x	x	x
COc1cc(CNCc2cccnc2)ccc1OCC(=O)NC(C)(C)C	2	92	91	-4	10	x	x	x
O=C(/C=C/c1cccc([N+](=O)[O-])c1)Nc1cccc(NC(=O)c2ccco2)c1	-2	95	100	-2	2	x	x	x
CC(C)CC(=O)Nc1nnc(SCC(=O)NCc2ccco2)s1	1	100	99	2	-4	x	x	x
Fc1ccc(-[n+]2nc(Nc3ccccc3)sc2-c2c3ccccc3cc3ccccc23)cc1	31*	133	105	31*	28	172	50	105
COc1ccc(N2CCN(Cc3cc(OC)c(O)c([N+](=O)[O-])c3)CC2)cc1	-1	111	105	4	3	x	x	x
Cc1nn(CC2CC2)c(=O)n1-c1cccc(Cl)c1	-2	133	154*	5	-3	97	-5	98
O=C(CSc1nnc(SCc2cccc3ccccc23)s1)N/N=C/c1c[nH]c2ccccc12	-14	107	98	-1	-12	x	x	x
CC(=O)Nc1ccc(OC(=O)c2c(-c3ccccc3Cl)noc2C)cc1	-1	106	144*	1	-24	102	0	99
COc1cccc(CN2CCNC(=O)C2CC(=O)N(C)C2CCOCC2)c1OC (stereo unspecified)	-5	114	110	9	-16	x	x	x
CCOc1ccc(-c2cnc(NCc3cccc4ccccc34)n2CCOC)cc1	8	192*	117	20	13	132	4	99
SMILES	dFosB act	MEKK2wt PB1 HTS	MEKK3 PB1 HTS	MEKK2 mut-MEK5	FID counter	MEKK2wt confirm	MEKK2mut confirm	MEKK3-MEK5 inh
O=C(c1cccs1)c1ccc(-c2cccs2)s1	-12	61*[inhibitor]	87	-9	2	91	1	100
CCOC(=O)Cc1c(C)nc2c(-c3ccccc3OC)c(C)nn2c1C	-7	93	94	1	-25	x	x	x
COc1ccc(-c2c(-c3ccccc3)c(C(=O)C(=O)NCCCN(C)C)n3ccc4cc(OC)c(OC)cc4c23)cc1OC	7	140*	107	13	21	150	45	114
O=C(NC1CCSc2ccccc21)c1cc(S(=O)(=O)N2CCOCC2)ccc1Cl (stereo unspecified)	2	x	x	x	x	x	x	x
CCOc1ccc(/C=C/C(=O)NCCc2ccc(OC)c(OC)c2)cc1	-8	109	147*	1	-33	102	-3	99
N=C1S/C(=C\c2cn[nH]c2-c2ccc(F)cc2)C(=O)N1c1ccccc1F	0	99	93	-1	-2	x	x	x
COc1ccc(N=C2NC(=O)/C(=C/c3ccc(O)c(OC)c3)S2)cc1	-14	107	146*	-1	-12	102	-1	99
CCn1cc(CNC(=O)CSc2nc(-c3ccc(OC)c(OC)c3)cc(C(F)(F)F)n2)c(C)n1	-8	95	91	-1	-33	x	x	x
COC/C=C/C1=CC2=CC(=O)C(C)(OC(=O)c3ccco3)C(=O)C2=CO1 (stereo unspecified)	x	72*[inhibitor]	83	-9	x	93	-4	99
Cc1cccc(CN2CCN(CC(=O)NCCCN3CCN(c4ccc(F)cc4)CC3)C2=O)c1	-3	180*	111	34	11	146	25	108
COc1ccc(/C=C(/C#N)C(=O)Nc2ccccc2C)cc1C(=O)O	-6	106	108	0	-3	x	x	x
Oc1ccc(Nc2nc(N3CCCC3)c3ccccc3n2)cc1	80*	153*	107	21	20	197	93*	109
